Reference: PubChem BioAssay AID1159580 (chemical genetic matrix, 2015)
“And” between values parts separate entries of the source, which are not always exact repeats. Equal entries are not always repeated. Out of some 5,500 compounds screened, about 2,000 (36%) were called active. Inconclusive results (about 18%) are left out. Rule as the data show it: active = normalized growth mostly below about 0.91 (no sharp cut-off); inconclusive = no clear call, values can overlap the other calls; inactive = mostly above about 0.92. This is one part of the list.

Test: chemical genetic growth profiling, strain panel (AID 1159580);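 also: tested at 20 µM; growth read once vehicle control cultures reached saturation at 30 °C; 1 = growth at the plate median or of vehicle wells; lower values mean less growth of the strain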
Details: S. cerevisiae deletion strains, growth OD

Measured: normalized growth

O=C1C=CC2=C3c4cc(O)c(O)cc4C[C@@]3(O)COC2=C1
inactive: locus YAL021C, strain ccr4, stronger effect = lower value 0.965 | locus YAL026C, strain drs2, stronger effect = lower value 0.973 | locus YAL030W, strain snc1, stronger effect = lower value 0.979 | locus YBL061C, strain skt5, stronger effect = lower value 0.992 | locus YBR009C, strain hhf1, stronger effect = lower value 0.984 | locus YBR021W, strain FUR4, stronger effect = lower value 1.01 | locus YBR023C, strain chs3, stronger effect = lower value 0.99 | locus YBR171W, strain sec66, stronger effect = lower value 0.988 | locus YBR229C, strain ROT2, stronger effect = lower value 0.998 | locus YBR231C, strain swc5, stronger effect = lower value 0.978 | locus YBR279W, strain paf1, stronger effect = lower value 0.985 | locus YCL011C, strain gbp2, stronger effect = lower value 0.975 | locus YCL016C, strain dcc1, stronger effect = lower value 0.95 | locus YCL029C, strain bik1, stronger effect = lower value 1 | locus YCL061C, strain MRC1, stronger effect = lower value 0.98 | locus YCL069W, strain vba3, stronger effect = lower value 0.981 | locus YCR088W, strain abp1, stronger effect = lower value 0.99 | locus YDL005C, strain med2, stronger effect = lower value 0.966 | locus YDL035C, strain GPR1, stronger effect = lower value 1.03 | locus YDL040C, strain nat1, stronger effect = lower value 0.97 | locus YDL074C, strain BRE1, stronger effect = lower value 1 | locus YDL101C, strain DUN1, stronger effect = lower value 0.981 | locus YDL134C, strain PPH21, stronger effect = lower value 0.998 | locus YDL185W, strain tfp1, stronger effect = lower value 0.985 | locus YDL192W, strain arf1, stronger effect = lower value 1.01 | locus YDR001C, strain nth1, stronger effect = lower value 0.978 | locus YDR069C, strain doa4, stronger effect = lower value 0.94 | locus YDR101C, strain arx1, stronger effect = lower value 1.05 | locus YDR137W, strain rgp1, stronger effect = lower value 1.01 | locus YDR150W, strain NUM1, stronger effect = lower value 1 | locus YDR159W, strain sac3, stronger effect = lower value 0.986 | locus YDR162C, strain NBP2, stronger effect = lower value 1.03 | locus YDR195W, strain ref2 0.939 | locus YDR297W, strain sur2, stronger effect = lower value 0.981 | locus YDR318W, strain mcm21, stronger effect = lower value 0.998 | locus YDR334W, strain swr1, stronger effect = lower value 0.967 | locus YDR335W, strain msn5, stronger effect = lower value 0.969 | locus YDR388W, stronger effect = lower value 1 | locus YDR392W, strain spt3, stronger effect = lower value 0.95 | locus YDR502C, strain sam2, stronger effect = lower value 0.999 | locus YEL003W, strain gim4, stronger effect = lower value 0.989 | locus YEL037C, strain rad23, stronger effect = lower value 0.981 | locus YEL061C, strain CIN8 (second series), stronger effect = lower value 0.975 | locus YER015W, strain faa2, stronger effect = lower value 0.982 | locus YER016W, strain bim1, stronger effect = lower value 0.976 | locus YER110C, stronger effect = lower value 0.986 | locus YER111C, strain swi4, stronger effect = lower value 0.98 | locus YER155C, strain BEM2 (second series), stronger effect = lower value 0.972 | locus YER155C, strain BEM2, stronger effect = lower value 1.02 | locus YER167W, strain BCK2, stronger effect = lower value 1.01 | locus YFR010W, strain ubp6, stronger effect = lower value 0.963 | locus YGL078C, strain dbp3, stronger effect = lower value 0.967 | locus YGL086W, strain mad1, stronger effect = lower value 1.01 | locus YGL167C, strain pmr1, stronger effect = lower value 0.964 | locus YGL173C, strain kem1, stronger effect = lower value 0.977 | locus YGL227W, strain vid30, stronger effect = lower value 0.989 | locus YGL240W, strain doc1, stronger effect = lower value 0.985 | locus YGL248W, strain PDE1, stronger effect = lower value 0.981 | locus YGL253W, strain hxk2, stronger effect = lower value 0.978 | locus YGR135W, strain pre9, stronger effect = lower value 0.954 | locus YGR252W, strain gcn5, stronger effect = lower value 0.939 | locus YHR013C, strain ard1, stronger effect = lower value 0.954 | locus YHR027C, strain rpn1, stronger effect = lower value 0.972 | locus YHR030C, strain SLT2, stronger effect = lower value 1.03 | locus YHR079C, strain IRE1 (second series), stronger effect = lower value 1 | locus YHR079C, strain IRE1, stronger effect = lower value 1.02 | locus YHR094C, strain hxt1, stronger effect = lower value 0.994 | locus YHR129C, strain ARP1, stronger effect = lower value 0.997 | locus YHR142W, strain chs7, stronger effect = lower value 0.963 | locus YHR200W, strain rpn10, stronger effect = lower value 0.991 | locus YIL066C, strain RNR3, stronger effect = lower value 1.01 | locus YIL073C, strain SPO22, stronger effect = lower value 0.996 | locus YIL125W, strain kgd1, stronger effect = lower value 0.994 | locus YIR030C, strain dcg1, stronger effect = lower value 0.999 | locus YJL092W, strain hpr5, stronger effect = lower value 0.991 | locus YJL095W, strain BCK1 (second series), stronger effect = lower value 0.975 | locus YJL095W, strain BCK1, stronger effect = lower value 0.979 and 1.04 | locus YJL115W, strain asf1, stronger effect = lower value 0.975 | locus YJL129C, strain trk1, stronger effect = lower value 1 | locus YJL134W, strain LCB3, stronger effect = lower value 1.01 | locus YJL154C, strain vps35, stronger effect = lower value 0.981 | locus YJL164C, strain tpk1, stronger effect = lower value 0.962 | locus YJL166W, strain qcr8, stronger effect = lower value 0.979 | locus YJL168C, strain set2, stronger effect = lower value 0.996 | locus YJL187C, strain SWE1 (second series), stronger effect = lower value 0.96 | locus YJL187C, strain SWE1, stronger effect = lower value 0.988 | locus YJR043C, strain POL32, stronger effect = lower value 1.03
